An excerpt weighted towards active compounds, which were near 6.6% of everything screened.
BoNT A protease – BoNT/A light chain protease inhibitors, primary screen, biochemical, flow cytometry, MLPCN library. Botulinum neurotoxin type A light chain protease (Clostridium botulinum A str. ATCC 3502). multiplex microsphere protease substrate cleavage. inhibition, % at 10 µM. 360,000 tested, 0.17% active; note: plate controls were buffer without enzyme for full effect and enzyme alone for no effect
Mtb FBA inh – Mtb FBA enzyme inhibitors, primary screen, biochemical, fluorescence, strain H37Rv | inhibition, % at 1 µM | purified M. tuberculosis FBA, fluorescence read-out | 360,000 tested, 2.3% active | Fructose-bisphosphate aldolase (Mycobacterium tuberculosis (strain ATCC 25618 / H37Rv)), …; in the data active = inhibition above about 27%;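 note: 0% = vehicle and 100% = reference inhibitor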
Anthrax LF inh2 – Bacillus anthracis LF protease inhibitors, primary screen, biochemical, multiplex microsphere, MLPCN library | 360,000 tested, 0.12% active | Lethal factor (Bacillus anthracis), P15917 | multiplex microsphere protease cleavage assay | inhibition, % at 10 µM; note: plate controls were buffer without enzyme for full effect and enzyme alone for no effect
Target sequence (P15917 whole entry, looked up): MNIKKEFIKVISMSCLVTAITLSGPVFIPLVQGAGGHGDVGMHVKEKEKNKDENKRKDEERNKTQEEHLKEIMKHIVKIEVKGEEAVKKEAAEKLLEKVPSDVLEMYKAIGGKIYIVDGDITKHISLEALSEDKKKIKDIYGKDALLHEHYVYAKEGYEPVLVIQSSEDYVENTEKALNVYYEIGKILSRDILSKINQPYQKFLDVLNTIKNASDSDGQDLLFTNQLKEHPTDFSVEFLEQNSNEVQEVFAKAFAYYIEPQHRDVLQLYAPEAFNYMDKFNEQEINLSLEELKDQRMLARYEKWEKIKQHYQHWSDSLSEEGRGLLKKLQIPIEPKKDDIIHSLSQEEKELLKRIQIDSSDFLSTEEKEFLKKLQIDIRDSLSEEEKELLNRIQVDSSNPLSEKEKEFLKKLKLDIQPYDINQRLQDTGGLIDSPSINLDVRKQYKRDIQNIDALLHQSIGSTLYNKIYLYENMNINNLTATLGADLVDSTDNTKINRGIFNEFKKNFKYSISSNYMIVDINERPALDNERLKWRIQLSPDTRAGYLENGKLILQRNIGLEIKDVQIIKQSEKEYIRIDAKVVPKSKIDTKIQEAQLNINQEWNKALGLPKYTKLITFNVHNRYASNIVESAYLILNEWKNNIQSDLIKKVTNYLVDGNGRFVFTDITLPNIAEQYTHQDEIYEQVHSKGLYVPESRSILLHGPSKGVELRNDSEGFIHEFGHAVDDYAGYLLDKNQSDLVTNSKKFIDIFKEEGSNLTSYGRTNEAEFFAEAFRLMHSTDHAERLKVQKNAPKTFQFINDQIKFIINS
BoNT-F LC inh – BoNT/F light chain protease inhibitors, primary screen, biochemical, flow cytometry, MLPCN library. AID 588497, 2011. Multiplex microsphere protease cleavage assay. 360,000 tested, 0.22% active. inhibition, % at 10 µM; in the data active = inhibition above about 35%, passing the limit was not always enough; inconclusive = no clear call, values can overlap the other calls; note: plate controls were buffer without enzyme for full effect and enzyme alone for no effect
Autofluor counter – compound fluorescence in toxin protease inhibitor counterscreen. fluorescence intensity (test concentration not listed). 360,000 tested, 3.1% active. AID 624483. compound autofluorescence counterscreen, microsphere flow cytometry; hits give high values; in the data active = fluorescence intensity above about 16000; inconclusive = no clear call, values can overlap the other calls
GDH-TPI counter-1 – GDH-TPI coupling enzyme inhibitors, primary screen, artefact control for M. tuberculosis FBA inhibitor project, biochemical, absorbance, full deck; GDH-TPI coupled enzyme counterscreen, NADH absorbance; inhibition, % at 4.8 µM; 360,000 tested, 1.2% active; in the data active = inhibition above about 30%;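 note: 0% = DMSO wells and 100% = wells lacking the enzyme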
Mtb FBA inh conf – M. tuberculosis aldolase blockers, biochemical, fluorescence, strain H37Rv, confirmation; shares compounds with Mtb FBA inh; purified M. tuberculosis FBA, fluorescence read-out; inhibition, % at 1 µM; 5,600 tested, 78% active; AID 651616, 2012; in the data active = inhibition above about 27%;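 note: 0% = vehicle wells and 100% = reference inhibitor wells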
GDH-TPI counter-2 – GDH-TPI coupling enzyme inhibitors, artefact control for M. tuberculosis FBA inhibitor project, biochemical, fluorescence, high throughput; shares compounds with Mtb FBA inh; 5,600 tested, 81% active; inhibition, % at 1 µM; GDH-TPI coupled enzyme counterscreen; in the data active = inhibition above about 10%
An asterisk follows results filed as active. Cut-off read from the data, not from the text of the source, unless noted: active = inhibition above about 30%; inconclusive = no clear call, values can overlap the other calls; inactive = below that.

For CCCCn1c(CN(Cc2ccccc2)Cc2ccccc2)nc2c1c(=O)n(C)c(=O)n2C the results were BoNT A protease 0.4, Mtb FBA inh 1.5, Anthrax LF inh2 -6.9, BoNT-F LC inh 0.9, Autofluor counter 3264 and GDH-TPI counter-1 -10.5.
Screening CCOC(=O)CSc1nc2c(sc(=S)n2-c2ccccc2OC)c(=O)n1-c1ccccc1OC returned BoNT A protease -3.4, Mtb FBA inh -2.1, Anthrax LF inh2 -8.9, BoNT-F LC inh -0.9, Autofluor counter 3212 and GDH-TPI counter-1 27.6.
`C=Cc1ccc(Cn2c(C)c(C(=O)NCCC#N)sc2=O)cc1` gave BoNT A protease -0.4, Mtb FBA inh -1.7, Anthrax LF inh2 -4.9, BoNT-F LC inh 2.6, Autofluor counter 5578 and GDH-TPI counter-1 6.2.
`COc1cc(OC)cc(-c2c(C#Cc3ccsc3)c3cc(-c4ccc(C(N)=O)cc4)ccc3n2C)c1` gave BoNT A protease 1.0, Mtb FBA inh 32.1*, Anthrax LF inh2 -13.0, BoNT-F LC inh -6.6, Autofluor counter 3822, GDH-TPI counter-1 2.8, Mtb FBA inh conf 35.7* and GDH-TPI counter-2 16.3*.
`c1ccc(SCc2cn3cccnc3n2)nc1` gave BoNT A protease -0.8, Mtb FBA inh 74.0*, Anthrax LF inh2 -5.0, BoNT-F LC inh -5.8, Autofluor counter 4055, GDH-TPI counter-1 -6.9, Mtb FBA inh conf 65.3* and GDH-TPI counter-2 39.5*.
`CNC(=O)c1c(Cl)cnn1-c1ccccc1` gave BoNT A protease -0.2, Mtb FBA inh 7.7, Anthrax LF inh2 2.0, BoNT-F LC inh 1.5, Autofluor counter 4867 and GDH-TPI counter-1 6.3.
`CCOc1ccc(-c2cc(C(=O)NCCCN3CCCC3)c3ccccc3n2)cc1` gave BoNT A protease -1.6, Mtb FBA inh 27.9*, Anthrax LF inh2 -2.4, BoNT-F LC inh -6.4, Autofluor counter 6564, GDH-TPI counter-1 20.7, Mtb FBA inh conf 12.3 and GDH-TPI counter-2 16.0*.
Screening O=C(CCCN1C(=O)c2cccc3cccc(c23)C1=O)NCc1cccnc1 returned BoNT A protease 0.1, Mtb FBA inh 34.6*, Anthrax LF inh2 -2.7, BoNT-F LC inh 0.7, Autofluor counter 3841, GDH-TPI counter-1 1.9, Mtb FBA inh conf active and GDH-TPI counter-2 active.
For Cc1nc2c(C(=O)N3CCC4(CC3)OCCO4)cnn2c(C)c1Cc1cccc(Cl)c1 the results were BoNT A protease 0.1, Mtb FBA inh 31.5*, Anthrax LF inh2 -2.2, BoNT-F LC inh -3.7, Autofluor counter 3969, GDH-TPI counter-1 -5.6, Mtb FBA inh conf active and GDH-TPI counter-2 191.5*.
`Nc1ccn([C@@H]2O[C@H](CNCc3cnc(N4CCOCC4)s3)[C@@H](O)[C@H]2O)c(=O)n1` gave BoNT A protease -0.3, Mtb FBA inh -6.3, Anthrax LF inh2 -4.1, BoNT-F LC inh -3.3, Autofluor counter 3831 and GDH-TPI counter-1 -9.9.
CCOc1ccc(-c2cc3cc(OC)c(OC)cc3c(C)n2)cc1 was read as BoNT A protease 0.6, Mtb FBA inh 27.5*, Anthrax LF inh2 2.1, BoNT-F LC inh 4.3, Autofluor counter 3380, GDH-TPI counter-1 2.2, Mtb FBA inh conf 60.0* and GDH-TPI counter-2 43.5*.
Screening O=c1cc(-c2ccco2)oc2c1ccc1ccccc12 returned BoNT A protease -0.5, Mtb FBA inh 49.2*, Anthrax LF inh2 -1.1, BoNT-F LC inh -8.3, Autofluor counter 3224, GDH-TPI counter-1 20.5, Mtb FBA inh conf active and GDH-TPI counter-2 active.
Cc1ccccc1N1CCN(C2CCCN(C(=O)c3cn4cccc(C)c4n3)C2)CC1 (centres undefined) was read as BoNT A protease 0.3, Mtb FBA inh 2.1, Anthrax LF inh2 -1.1, BoNT-F LC inh -2.1, Autofluor counter 6013 and GDH-TPI counter-1 2.5.
COc1ccc(CN2C(=O)CCCC2(C)c2nc3ccccc3[nH]2)cc1 (centres undefined) was read as BoNT A protease -0.1, Anthrax LF inh2 -4.5, BoNT-F LC inh 0.7 and Autofluor counter 5274.
CCOC(=O)c1nn(-c2ccc(OCC)cc2)c2nc(CC(C)C)c(C#N)c(=O)n12 was read as BoNT A protease -1.5, Mtb FBA inh 104.0*, Anthrax LF inh2 -3.4, BoNT-F LC inh -4.1, Autofluor counter 16776*, GDH-TPI counter-1 -0.6, Mtb FBA inh conf -7.0 and GDH-TPI counter-2 -6.0.
For COc1ccc(-c2csc(NC(=O)COC(=O)C3=COCCO3)n2)cc1 the results were BoNT A protease -0.7, Mtb FBA inh -0.8, Anthrax LF inh2 -1.5, BoNT-F LC inh -6.2, Autofluor counter 3290 and GDH-TPI counter-1 0.3.
`COc1ccc(C2Nc3ccccc3C(=O)N2NS(=O)(=O)c2ccc(C)cc2)cc1` (centres undefined) gave BoNT A protease -0.3, Mtb FBA inh 18.7, Anthrax LF inh2 -1.4, BoNT-F LC inh -6.8, Autofluor counter 2545 and GDH-TPI counter-1 6.9.
For O=C(Nc1ccc(Cl)cc1)c1cc2c(cc1O)[nH]c1ccccc12 the results were BoNT A protease 0.5, Mtb FBA inh 107.0*, Anthrax LF inh2 9.0, BoNT-F LC inh -12.4, Autofluor counter 3221, GDH-TPI counter-1 15.0, Mtb FBA inh conf 83.5* and GDH-TPI counter-2 71.3*.
CCOc1ccccc1-c1cc(C(=O)N/N=C/c2ccc3c(c2)OCO3)c2ccccc2n1 was read as BoNT A protease 0.0, Mtb FBA inh 66.0*, Anthrax LF inh2 2.2, BoNT-F LC inh -11.4, Autofluor counter 3043, GDH-TPI counter-1 16.0, Mtb FBA inh conf active and GDH-TPI counter-2 active.
`COC(=O)CSc1ncnc2c1sc1nc(N3CCOCC3)c3c(c12)CCCC3` gave BoNT A protease -0.2, Mtb FBA inh -0.3, Anthrax LF inh2 -2.1, BoNT-F LC inh 0.2, Autofluor counter 4289 and GDH-TPI counter-1 5.3.
For C[C@@H]1CCCCO[C@H](CN(C)C(=O)Nc2ccc(C(F)(F)F)cc2)[C@@H](C)CN([C@H](C)CO)C(=O)c2cc(NC(=O)c3ccncc3)ccc2O1 the results were BoNT A protease 0.1, Mtb FBA inh -1.5, Anthrax LF inh2 -0.3, BoNT-F LC inh 1.6, Autofluor counter 3502 and GDH-TPI counter-1 -7.1.
`O=C(Nc1ccc(F)cc1)c1cc(-c2ccncc2)nc2c(Cl)cccc12` gave BoNT A protease -4.0, Mtb FBA inh -2.1, Anthrax LF inh2 -7.2, BoNT-F LC inh -7.9, Autofluor counter 5010 and GDH-TPI counter-1 12.1.
Screening O=C1c2cccc3cccc(c23)C(=O)N1Cc1ccccn1 returned BoNT A protease -0.5, Mtb FBA inh 31.8*, Anthrax LF inh2 -2.2, BoNT-F LC inh -3.0, Autofluor counter 4048, GDH-TPI counter-1 17.3, Mtb FBA inh conf 61.2* and GDH-TPI counter-2 37.4*.

Compound activity deposited in PubChem by several laboratories.
